# High-throughput results (PubChem BioAssay)
# Cy5 interf NS3h = enhances or quenches Cy5 fluorescence in NS3h assay; Cy5-dT15 DNA with NS3h, fluorescence interference; actives lie on both sides; signal over control mean, under 1 quenches; fluorescence interference ratio at 100 µM; 16,000 compounds, 6% hits;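 active = compound fluorescence over control fluorescence at most 0.8, a quencher, or at least a set upper limit, an enhancer; inactive = ratio between 0.8 and the set upper limit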
# NS3h inh CB = blocks HCV NS3 helicase binding to DNA; NS3h Cy5-dT15 DNA binding, fluorescence polarization; inhibition, % at 100 µM; 16,000 compounds, 1.6% hits; AID 687043;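 active = inhibition above the average over every tested compound plus 3 SD, cut at about 40% in these data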
# The depositor's hits bear a star. A selection: hits, their analogues and other compounds. The true share with any hit is near 6.9%.
SMILES,Cy5 interf NS3h,NS3h inh CB
Cc1ccc(CNC(=O)C(=O)NCc2ccccc2)cc1,1.2*,9
O=C(/C=C/c1ccccc1)NC(=S)Nc1cccc(Cl)c1,0.95,3
Cc1ccc(C(=O)O/N=C(/N)c2ccc(Br)cc2)cc1[N+](=O)[O-],0.78*,18
CCOC(=O)c1ccc(NC(=O)CN(c2ccc(OCC)cc2)S(=O)(=O)c2ccc(SC)cc2)cc1,1,8
CCOc1ccccc1N(CC(=O)N1CCC(C)CC1)S(=O)(=O)c1ccccc1,0.94,12
COC(=O)c1ccc(C(=O)OC)c(NC(=O)Cc2ccccc2[N+](=O)[O-])c1,0.78*,10
O=C(NC(=S)Nc1ccc2oc(-c3ccc(Cl)cc3)nc2c1)c1ccccc1,0.99,17
Cc1cc(O)c2c(C)c(Cc3ccccc3)c(=O)oc2c1,1,-12
COc1ccc(S(=O)(=O)N(CC(=O)Nc2ccc(Br)cc2)c2ccc(C)cc2)cc1OC,0.68*,17
Cc1ccc(Nc2nc(Nc3cccc([N+](=O)[O-])c3)nc(SC(=S)N3CCOCC3)n2)cc1,0.45*,-60
NC(=O)C1=CN(Cc2ccccc2)C=CC1,0.98,6
CCOC(=O)c1ccc(N=Cc2ccc(Br)s2)cc1,0.97,5
O=C(CSc1nc2ccccc2s1)c1ccc2ccccc2c1,0.74*,12
COCCCNC(=O)c1ccc(N(C)S(=O)(=O)c2ccccc2)cc1,1.1,4
COc1ccc(C2(C(N)=O)CCOCC2)cc1OC,1.1,5
Cc1ccc(NCCC(=O)c2cccc([N+](=O)[O-])c2)cc1Cl,1,9
Cc1ccc(-c2ccc(C=C3C(=O)NC(=O)NC3=O)o2)c([N+](=O)[O-])c1,0.72*,41*
O=C(NCCN1CCN(C(=O)c2ccccc2Cl)CC1)C(=O)Nc1ccccc1,0.98,8
COC(=O)c1cc(Br)cc(NC(C)=O)c1,1,0
NC(=S)N/N=C\c1cc2c(cc1[N+](=O)[O-])OCO2,0.79*,10
CC(C)C(=O)NS(=O)(=O)c1ccc(NC(=O)c2ccc(Cl)cc2)cc1,1.1,-17
Cc1ccc(-n2nc(C)c(-c3cccc([N+](=O)[O-])c3)c2C)cc1Cl,0.65*,7
CCc1ccc(NC(=O)CSc2nc3ccc(N)cc3s2)cc1,0.96,8
CCCc1nccn1S(=O)(=O)c1ccc(Br)c2ccccc12,1,8
COc1ccccc1NC(=O)c1ccc(OC)c([N+](=O)[O-])c1,1,-3
SMILES,Cy5 interf NS3h,NS3h inh CB
Cc1ccc(OCC(=O)Nc2ccc3c(c2)OCCO3)c(Br)c1,1,-22
Clc1ccc(C(Sc2ncn[nH]2)c2ccccc2)cc1 (stereo not given),0.95,20
Cc1cccc(OCc2nc(-c3ccc(Cl)cc3)no2)c1,1.1,12
COC(=O)COc1ccc2ccc(=O)oc2c1,1.1,6
CC(=O)Oc1ccc(-c2cccc(C(=O)NC(CO)C(O)c3ccc([N+](=O)[O-])cc3)c2)cc1 (stereo not given),0.99,1
Cn1c(=O)cc(-c2ccccc2)c2ccccc21,0.69*,14
COc1ccc(/C=C2/SC(=S)NC2=O)cc1OCc1ccc(Cl)cc1,1,8
N=c1sc(Cc2ccccc2Cl)cn1CC(=O)c1ccccc1,1,14
COc1ccc(C2CC(C(F)(F)F)n3ncc(C(=O)N4CCN(Cc5ccccc5)CC4)c3N2)cc1OC (stereo not given),0.61*,9
O=C(Oc1ccc(Oc2ccccc2)cc1)c1ccc(Br)o1,1.2*,10
COc1ccc(/C=C2\C(=O)NC(=O)N(c3ccc(C)cc3)C2=O)cc1C(=O)O,1,17
CCCC(C)NC(=O)c1ccc([N+](=O)[O-])cc1 (stereo not given),1,3
C=CCN1C(=O)/C(=C\c2ccc(OC)cc2)SC1=Nc1ccccc1,0.79*,2
CCOc1ccc2nc(NC3=NC(CC(=O)O)C(=O)N3)nc(C)c2c1 (stereo not given),1,12
COc1ccc(N(CC(=O)Nc2ccc(Br)cc2)S(=O)(=O)c2ccc(OC)c(OC)c2)cc1,0.7*,10
Cc1cc(=O)n2[nH]c(-c3cccc(F)c3)cc2n1,1.1,-8
O=C(O)CCCc1nc2ccccc2[nH]1,0.73*,1
N#Cc1cc(N=Cc2cccc(C=Nc3ccc(N)c(C#N)c3)c2)ccc1N,1.2*,7
O=C(CC(Nc1ccc(Br)cc1)c1ccc(F)cc1)c1ccccc1 (stereo not given),0.98,11
CC1=C(C(=O)Nc2ccc(C)c(Cl)c2)C(c2cccc([N+](=O)[O-])c2)NC(=O)N1 (stereo not given),0.9,1
O=C1OC(c2ccc(Cl)cc2)=C/C1=C/c1cc2c(cc1[N+](=O)[O-])OCO2,1.1,-7
CCOc1ccc(N(CC(=O)Nc2cccc(Cl)c2)S(=O)(=O)c2ccc(SC)cc2)cc1,1.1,9
O=C1ON=C(c2ccc(Cl)cc2)/C1=C/c1ccccc1Cl,0.94,9
Cc1ccc(-n2ncnc2-c2cccc(Cl)c2)cc1Cl,1,2
CCCCn1c(CCCO)nc2ccccc21,1,1
SMILES,Cy5 interf NS3h,NS3h inh CB
COc1ccc(OC)c(/C=N\n2nnnc2N)c1,0.99,6
O=C(NC1CCCCC1)C12CC3CCC(CC(C3)C1)C2,1.2*,7
O=c1[nH]c(=O)n(Cc2ccc(F)cc2)c(O)c1C=C1C=Nc2ccccc21,0.8*,-44
Cc1ccc(C(=O)Nc2c(C(=O)Nc3ccccc3)cnn2-c2ccccc2)cc1,0.93,12
CC(=O)N(C)N1c2ccccc2CCc2ccccc21,1.1,4
CN(C)CCn1c2ccccc2c2nc3ccc([N+](=O)[O-])cc3cc21,0.74*,-13
O=C1c2ccccc2/C(=N\N=C/c2cccs2)C1C(=O)C(c1ccccc1)c1ccccc1 (stereo not given),1,6
O=C(c1cc(Cl)ccc1Cl)N1CCOCC1,1.1,6
COC(=O)c1cc(C(=O)Nc2nc3ccccc3s2)cc([N+](=O)[O-])c1,0.53*,-6
Cc1cccc(-n2c(O)c(C3=c4ccccc4=NC3=O)sc2=O)c1,0.92,4
CC(=O)N1C(=O)/C(=C2/SC(=Nc3ccc(Br)cc3)NC2=O)c2ccccc21,1.2*,10
O=C(Nc1cccc(C(F)(F)F)c1)c1nn2c(c1Br)NC(c1cccs1)CC2C(F)(F)F (stereo not given),1,12
Cc1cc([N+](=O)[O-])c(-c2ccc(C=C3C(=O)c4ccccc4C3=O)o2)cc1Cl,1,6
COc1ccc(CCNc2cc(N3CCN(C)CC3)ccc2[N+](=O)[O-])cc1OC,0.98,46*
N/C(=N/OC(=O)c1cccc(Br)c1)c1ccncc1,0.89,8
CCOc1ccc(S(=O)(=O)N(CC(=O)N(CC)CC)c2ccc(C)cc2)cc1,1,6
Cc1ccc(COc2ccccc2C=C2C(=O)NC(=S)NC2=O)cc1,0.95,19
COC(=O)C1=C(C)NC(C)=C(C(=O)OC)C1c1ccc(-c2cccc(Br)c2)o1,0.82,21
CCOC(=O)C1=C(C)N=c2s/c(=C\c3ccc(N(C)C)o3)c(=O)n2C1c1ccc(OCC)cc1 (stereo not given),0.8*,1
CCOc1cc(OCC)cc(C(=O)Nc2ccc(Cl)c(NC(=O)c3ccco3)c2)c1,0.96,14
CC1C(c2ccccc2)N(C)C(c2ccccc2)C(C)C1(O)Cc1ccccc1 (stereo not given),0.92,11
